Compounds without any hit were thinned out: in the full panel of roughly 83,000, 20% have a hit.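 Method: cells in 96-well plates; compound added at one concentration; 48 h incubation; percent growth measured; values under 10 scored active.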 Unmarked numbers belong to inactive results. Activity calls are given as the source filed them.

Test systems include NCI-H23 lung; NCI-H226 lung; NCI-H322M lung; HOP-62 NSCLC; NCI-H460 lung; HOP-92 NSCLC; NCI-H522 lung; A549/ATCC NSCLC; 786-0 renal; COLO 205 colon; DU-145 prostate; K-562 leukemia; MALME-3M melanoma; MDA-MB-231 breast; RXF 393 renal; SF-268 CNS; SF-295 CNS; SF-539 CNS; UACC-257 melanoma; M14 melanoma.
Common to all, as to test: NCI-60 one-dose screen, 48 h (100 = growth as untreated, 0 = no growth, -100 = all killed)
Conditions in all cases: 10 µM unless noted

As to `C=CN(C(=O)N1CCN(c2cc3c(cc2F)c(=O)c(C(=O)O)cn3C2CC2)CC1)c1nc(-c2ccccc2)cs1`, the growth in the assay on NCI-H23 lung is 101%; with NCI-H226 lung, 98.1%; with NCI-H322M lung it was 84.1%; in the assay with HOP-62 NSCLC it was 98.4%; in the assay on NCI-H460 lung, 104%; in the assay with HOP-92 NSCLC, 90.6%. The growth was 81.4% in the assay on NCI-H522 lung; 102% with A549/ATCC NSCLC; 90.1% in the assay with 786-0 renal; 98.5% in the assay with COLO 205 colon; 107% in the assay on DU-145 prostate; 94.8% with K-562 leukemia. Also, the growth in the assay with MALME-3M melanoma is 107%; in the assay with MDA-MB-231 breast, 90.4%; with RXF 393 renal it was 103%; with SF-268 CNS, 99.4%; with SF-295 CNS, 95.7%; in the assay with SF-539 CNS, 96.5%. The values for the growth with UACC-257 melanoma and with M14 melanoma were 100% and 105%, respectively.
Consider `N#Cc1c(-c2ccccc2)nc2c(c(-c3ccc(Cl)cc3)nn2-c2ccccc2)c1-c1ccc([N+](=O)[O-])cc1`, for which the growth is 96% with NCI-H23 lung; 94.7% in the assay with NCI-H226 lung; 97% in the assay on NCI-H322M lung; 94.7% in the assay on HOP-62 NSCLC; 103% in the assay with NCI-H460 lung; 103% in the assay on HOP-92 NSCLC. Further, the growth in the assay on NCI-H522 lung was 91.7%; in the assay on A549/ATCC NSCLC it was 100%; in the assay on 786-0 renal, 110%; in the assay with COLO 205 colon it was 110%; with DU-145 prostate, 101%; in the assay with K-562 leukemia, 101%. The growth with MALME-3M melanoma is 101%; in the assay with MDA-MB-231 breast, 102%; in the assay with RXF 393 renal, 109%; in the assay on SF-268 CNS, 98.6%; with SF-295 CNS it was 98.7%; in the assay with SF-539 CNS, 95.9%. Moreover, the growth in the assay on UACC-257 melanoma was 96.2%; with M14 melanoma, 97.9%.
On to `O=C(N/N=C/c1ccc(Cl)cc1)c1ccc(NC(=O)c2ccccn2)cc1`, for which the growth was 54.5% with NCI-H23 lung; 42.8% in the assay on NCI-H226 lung; 66.4% in the assay on NCI-H322M lung; 59.4% in the assay with HOP-62 NSCLC; 4.21% (active) with NCI-H460 lung; 51.6% in the assay with HOP-92 NSCLC. The growth in the assay on NCI-H522 lung was 73.3%; in the assay with A549/ATCC NSCLC it was 26.1%; in the assay with 786-0 renal, 4.44% (active); in the assay on COLO 205 colon, 59.1%; in the assay on DU-145 prostate it was 60.7%; with K-562 leukemia it was 61%. The growth with MALME-3M melanoma is 44.9%; with MDA-MB-231 breast it was 41.4%; in the assay on RXF 393 renal it was 64.7%; in the assay with SF-268 CNS, 70.5%; in the assay with SF-295 CNS it was 56.4%; in the assay with SF-539 CNS, 46%. The figures for the growth in the assay with UACC-257 melanoma and in the assay with M14 melanoma were 63.3% and 55.4%, respectively.
Turning to `Nc1c(Cl)cc(/C=C2\C=Cc3ccccc32)cc1Cl`, the growth in the assay with NCI-H23 lung is 97.4%; in the assay on NCI-H226 lung, 98.7%; with NCI-H322M lung it was 106%; in the assay with HOP-62 NSCLC, 102%; with NCI-H460 lung, 112%; in the assay on HOP-92 NSCLC, 99.6%. The growth is 93.1% with NCI-H522 lung; 92.7% in the assay on A549/ATCC NSCLC; 102% in the assay with 786-0 renal; 102% with COLO 205 colon; 97.8% in the assay on DU-145 prostate; 100% in the assay on K-562 leukemia. Further, the growth was 119% with MALME-3M melanoma; 113% in the assay with MDA-MB-231 breast; 103% with RXF 393 renal; 105% in the assay with SF-268 CNS; 115% with SF-295 CNS; 97.5% with SF-539 CNS. Besides, the values for the growth in the assay on UACC-257 melanoma and in the assay on M14 melanoma were 98.3% and 105%, respectively.
Regarding `COc1cc(OC)c2c(=O)c3c(CC=C(C)C)cc(OC)c(O)c3oc2c1`, the growth in the assay with NCI-H23 lung is 93.7%; with NCI-H226 lung it was 99.3%; in the assay with NCI-H322M lung, 83.7%; with HOP-62 NSCLC it was 89.1%; with NCI-H460 lung it was 99.2%; in the assay with HOP-92 NSCLC it was 77%. For the same molecule, the growth in the assay on NCI-H522 lung is 53%; with A549/ATCC NSCLC, 90.8%; with 786-0 renal, 90.1%; in the assay with COLO 205 colon, 111%; in the assay with DU-145 prostate, 85%; in the assay on K-562 leukemia, 61.4%. The growth is 114% with MALME-3M melanoma; 91.1% with MDA-MB-231 breast; 100% in the assay on RXF 393 renal; 93.6% in the assay with SF-268 CNS; 89.7% in the assay on SF-295 CNS; 91.4% in the assay on SF-539 CNS. For the same molecule, the growth in the assay with UACC-257 melanoma is 107%; in the assay with M14 melanoma, 91%.
As for `O=C(CSc1nnnn1-c1ccccc1)Nc1ccc(Oc2ccccc2)cc1`, the growth in the assay with NCI-H23 lung is 101%; with NCI-H226 lung, 87.5%; in the assay with NCI-H322M lung, 114%; with HOP-62 NSCLC, 95.6%; with NCI-H460 lung, 110%; with HOP-92 NSCLC it was 75%. Further, the growth is 79.3% in the assay with NCI-H522 lung; 101% in the assay on A549/ATCC NSCLC; 102% with 786-0 renal; 110% with COLO 205 colon; 111% in the assay on DU-145 prostate; 120% in the assay on K-562 leukemia. Moreover, the growth in the assay with MALME-3M melanoma is 133%; with MDA-MB-231 breast, 94.2%; in the assay on RXF 393 renal, 111%; in the assay on SF-268 CNS, 101%; with SF-295 CNS, 100%; in the assay on SF-539 CNS, 111%. The growth was 96.2% in the assay on UACC-257 melanoma and 111% in the assay on M14 melanoma.
For `COC1C(O)CC(OC2CC(OC3CC(O[C@@H]4C(=O)c5c(cc6cc(OC7CC(OC8CC(O)C(O)C(C)O8)C(O)C(C)O7)c(C)c(O)c6c5O)CC4[C@H](OC)C(=O)C(C)=O)OC(C)C3O)OC(C)C2O)OC1C` (stereo not given in full), the growth with NCI-H23 lung is -23.8% (active); in the assay on NCI-H226 lung it was -10.8% (active); in the assay on NCI-H322M lung, -8.5% (active); with HOP-62 NSCLC, -20.1% (active); in the assay with NCI-H460 lung it was 8.4% (active); with HOP-92 NSCLC, -6.32% (active). Further, the growth with NCI-H522 lung is -35.4% (active); with A549/ATCC NSCLC, 1.9% (active); in the assay with 786-0 renal, 4.33% (active); in the assay with COLO 205 colon, -47.6% (active); with DU-145 prostate, 10.4%; with K-562 leukemia, 2.1% (active). Also, the growth is -30.6% (active) in the assay on MALME-3M melanoma; 6.75% (active) with MDA-MB-231 breast; -56.3% (active) with RXF 393 renal; 2.33% (active) with SF-268 CNS; 0.867% (active) with SF-295 CNS; -20.8% (active) in the assay on SF-539 CNS. Besides, the growth in the assay on UACC-257 melanoma was -23.4% (active); in the assay on M14 melanoma it was -34.4% (active).
As for `CCOC(=O)/C(=C(/C)NCC(C)C)c1cc(O)c(O)c2c(C)cc(=O)[nH]c12`, the growth in the assay on NCI-H23 lung was 51.4%; in the assay with NCI-H226 lung it was 71.9%; with NCI-H322M lung it was 62.5%; with HOP-62 NSCLC it was 38.2%; with NCI-H460 lung, 23.1%; in the assay with HOP-92 NSCLC, 40.2%. In addition, the growth is 26.8% in the assay with NCI-H522 lung; 45.2% in the assay on A549/ATCC NSCLC; 47.4% in the assay on 786-0 renal; 99.7% in the assay with COLO 205 colon; 64.5% in the assay with DU-145 prostate; 24.5% in the assay on K-562 leukemia. Also, the growth with MALME-3M melanoma is 53.8%; in the assay on MDA-MB-231 breast, 61.3%; with RXF 393 renal it was 83%; in the assay with SF-268 CNS, 24.1%; in the assay on SF-295 CNS it was 52.3%; with SF-539 CNS it was 35.7%. Also, the growth in the assay with UACC-257 melanoma was 83.5%; with M14 melanoma, 53.3%.

The values are drawn from PubChem BioAssay (NCI).
